A selection: hits, their analogues and other compounds. The true share with any hit is near 18%.
TDP1 block = blocks human tyrosyl-DNA phosphodiesterase 1. 0.28% of 350,000 active. AID 485290. Potency, µM (doses to about 130 µM), hits mostly inhibitors. recombinant TDP1, AlphaScreen DNA substrate cleavage. Q9NUW8; further: nearly all actives have a fitted effect of over 40% in size
Target sequence (Q9NUW8 whole entry, looked up): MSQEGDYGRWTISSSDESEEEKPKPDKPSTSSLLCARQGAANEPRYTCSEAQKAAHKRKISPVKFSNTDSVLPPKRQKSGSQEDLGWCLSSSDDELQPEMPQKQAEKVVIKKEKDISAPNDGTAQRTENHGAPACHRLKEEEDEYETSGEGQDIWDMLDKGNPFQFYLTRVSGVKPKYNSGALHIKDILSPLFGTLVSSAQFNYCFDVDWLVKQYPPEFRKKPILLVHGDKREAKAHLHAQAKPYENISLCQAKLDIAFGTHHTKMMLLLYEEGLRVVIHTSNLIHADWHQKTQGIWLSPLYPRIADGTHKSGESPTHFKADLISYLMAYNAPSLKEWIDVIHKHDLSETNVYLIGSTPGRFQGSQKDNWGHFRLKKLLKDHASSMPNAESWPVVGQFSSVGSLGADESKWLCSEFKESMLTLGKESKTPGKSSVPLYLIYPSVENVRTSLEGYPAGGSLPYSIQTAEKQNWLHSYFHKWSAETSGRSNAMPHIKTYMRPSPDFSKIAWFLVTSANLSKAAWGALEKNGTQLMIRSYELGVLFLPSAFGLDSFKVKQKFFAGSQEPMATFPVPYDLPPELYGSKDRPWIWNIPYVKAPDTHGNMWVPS
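E. coli-derived human Tdp1, 1 nM final. Cpd preinc 15 min RT; substrate 15 nM final, 5 min RT; AS bead mix 10 ug/ml final, 10 min RT. Signal loss = tyrosine-FITC cleavage. No-enzyme wells = max signal.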
Six1-Eya2 blk = blocks human Six1 binding to Eya2 | 0.56% of 360,000 active | AID 651725 | AlphaScreen GST-Six1/His-Eya2 binding, biochemical; active compounds read low | activity change, % (no concentration beside the values); in the data active means activity change below about -65%; inconclusive means mostly about -30% to -63%
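AlphaScreen with GST-Six1 and His-Eya2 (5X mix: 250 nM and 500 nM), glutathione donor and nickel acceptor beads; buffer 50 mM Tris pH 8.0, 300 mM NaCl, 1 mM TCEP; 1 h at 37 C in the dark.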
IL-1B inflam inh = inhibitors of inflammasome signaling (IL-1 beta secretion); AID 743279; activity change, % at 57.5 µM; 4.7% of 360,000 active; THP-1 LPS/ATP IL-1B secretion, AlphaLISA, 16 h; active compounds read low; in the data active means activity change below about -50%; inconclusive means mostly about -30% to -49%
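THP-1 cells pretreated 1 hr with compounds (up to 57.5 uM final), then stimulated with LPS (250 ng/mL final) plus ATP (1.25 mM final); secreted IL-1B measured by AlphaLISA after 16 hr, decreased signal indicating inhibition.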
TDP1 cell noCPT = qHTS for Inhibitors of human tyrosyl-DNA phosphodiesterase 1 (TDP1): qHTS in cells in absence of CPT | DT40 Tdp1-/- hTDP1 cells, no CPT, ATP luminescence, 48 h | Potency, µM (highest dose often 46.2 µM), most hits filed as inhibitors | AID 686978, 2013 | 15% of 420,000 active; further: nearly all actives have a fitted effect of over 55% in size
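Readout: luminescence from CellTiter-Glo after 30 min in the dark at RT. Cells: DT40 Tdp1-/- with stable hTDP1, 400/well. Exposure: compounds alone, ≥48 hr, 37 °C.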
DT40 TDP1 CPT = growth inhibition of DT40 Tdp1-/-;hTDP1 cells with camptothecin (screen for TDP1 inhibitors); chicken DT40 Tdp1-/-;hTDP1 cells + 20 nM CPT, ATP luminescence, 48 h; Potency, µM (doses to about 46.2 µM), most hits filed as inhibitors; 12% of 420,000 active; AID 686979; further: nearly all actives have a fitted effect of over 55% in size
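Chicken DT40 Tdp1-/- cells complemented with human TDP1, 400 cells/well, exposed to compounds plus 20 nM camptothecin for at least 48 h at 37 C; viability read as ATP content by CellTiter-Glo luminescence.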
CtBP-E1A inh = inhibitors of CtBP/E1A interaction | AlphaScreen GST-E1A/His-CtBP binding, 1536-well; active compounds read low | activity change, % (no concentration beside the values) | 0.49% of 340,000 active | AID 651724; in the data active means activity change below about -65%; inconclusive means mostly about -30% to -63%
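Homogeneous bead-based format: GST-tagged E1A captured on glutathione donor beads, His-tagged CtBP on nickel acceptor beads; compounds precede bead addition by 2 h at 37 °C.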
Of the large screens only hits and unclear results are named; the others gave an inactive call. Unless noted, the call rests on the fitted dose curve; in most records, active means well fitted curve in the direction sought with a large enough effect; inconclusive means small, poorly fitted or top-dose-only effect, or another doubt; inactive means no such curve, though single readings can be large; an effect the other way counts as inactive or inconclusive.

CCN1C(=O)[C@H]2[C@@H](c3ccc(C)cc3)N[C@]3(CCCN(CCC(C)C)C3=O)[C@H]2C1=O	none (no result: TDP1 block)
COc1cc([N+](=O)[O-])cc(/C=N/NC(=O)c2cc(-c3ccccc3)nc3ccccc23)c1O	Six1-Eya2 blk inconclusive, TDP1 cell noCPT 23µM, DT40 TDP1 CPT 21µM, CtBP-E1A inh -88
Cn1cc(C2N3CC4(C)CN2CC(C)(C3)C4=O)c2ccccc21 (configuration not stated)	none
Nc1nc(NCCCN2CCOCC2)nc(Nc2ccc(Cl)cc2)c1[N+](=O)[O-]	TDP1 cell noCPT inconclusive, DT40 TDP1 CPT inconclusive (no result: IL-1B inflam inh)
O=C(c1ccccc1)N1CCCC(c2nc3c(nnn3Cc3ccccc3)c(=O)[nH]2)C1 (configuration not stated)	none
CCOc1ccc(CCNC(=O)c2ccc3c(c2)N(Cc2cccc(Cl)c2)C(=O)c2ccccc2S3(=O)=O)cc1OCC	TDP1 cell noCPT inconclusive, DT40 TDP1 CPT inconclusive (no result: Six1-Eya2 blk, IL-1B inflam inh, CtBP-E1A inh)
COC(=O)C1=NN(c2ccccc2)C2(S1)S/C(=C\c1ccccc1)C(=O)N2c1ccccc1 (configuration not stated)	TDP1 cell noCPT inconclusive, DT40 TDP1 CPT inconclusive
COc1cc2c(NC3CCN(C(C)C)CC3)nc(N3CCCN(C)CC3)nc2cc1OCCOCCN1CCCC1	TDP1 cell noCPT 14µM, DT40 TDP1 CPT 10µM (no result: TDP1 block, Six1-Eya2 blk, IL-1B inflam inh, CtBP-E1A inh)
CCOC(=O)N1CCN(C(=O)C2CCCN(c3nc4ccc(OCC)cc4s3)C2)CC1 (configuration not stated)	TDP1 cell noCPT inconclusive, DT40 TDP1 CPT inconclusive
C[C@H]1CN([C@@H](C)CO)C(=O)CCCn2nncc2CO[C@@H]1CN(C)Cc1ccc2c(c1)OCCO2	none (no result: TDP1 block)
Cc1c(C(=S)Nc2ccccc2)cnn1-c1ccc([N+](=O)[O-])cc1	TDP1 cell noCPT inconclusive, DT40 TDP1 CPT 16µM
COC(=O)c1cc(=O)n(Cc2ccc(F)cc2)c(=NCc2ccc(F)cc2)s1	none
COc1ccc(C2C(C(=O)Nc3cccnc3)=C(C)Nc3nc(SCc4ccccc4)nn32)cc1 (configuration not stated)	none (no result: Six1-Eya2 blk, IL-1B inflam inh, CtBP-E1A inh)
CC1Cc2ccccc2N1C(=O)c1ccc2c(c1)OCO2 (configuration not stated)	IL-1B inflam inh -64, DT40 TDP1 CPT inconclusive (no result: TDP1 block)
CN=C1CC(SC)=C1c1ccc(C)cc1	TDP1 cell noCPT 21µM, DT40 TDP1 CPT 16µM
COCCNC(=O)CCCn1c(=O)c2ccccc2n(Cc2ccccc2C#N)c1=O	none (no result: TDP1 block)
CC(=O)Nc1ccc(SCc2csc(C)n2)cc1	none
COC(=O)C1=C(C(=O)OC)[C@@H]2Nc3ccccc3[C@@]23C[C@@H](C(=O)OC)N(C(=O)CC(C)C)C3=N1	none
C=Cc1ccc(CN2C(=O)N(c3cccc(Cl)c3)S(=O)(=O)c3ccccc32)cc1	TDP1 cell noCPT inconclusive, DT40 TDP1 CPT 12µM (no result: Six1-Eya2 blk, IL-1B inflam inh, CtBP-E1A inh)
Cc1ccccc1OCC(=O)Nc1cccc(C(=O)O)c1	none
O=S(=O)(Nc1ccc(-c2cn3c(n2)SCC3)cc1)c1cccs1	TDP1 cell noCPT inconclusive, CtBP-E1A inh inconclusive
Cc1ccc(NC(=O)CNCc2ccccc2Cl)cc1S(=O)(=O)N(C)C	none (no result: TDP1 block)
O=C(NC(=S)N1CCc2ccccc21)C1CCC1	none
CCc1ccc2[nH]c(=O)c(CN(Cc3cccnc3)Cc3nnnn3Cc3ccccc3)cc2c1	TDP1 cell noCPT 20µM, DT40 TDP1 CPT 11µM (no result: Six1-Eya2 blk, IL-1B inflam inh, CtBP-E1A inh)
COCC(=O)N1CCC2(CC1)CN(C(=O)Nc1ccc(OC)cc1)C2	none (no result: TDP1 block, Six1-Eya2 blk, IL-1B inflam inh, CtBP-E1A inh)
Cc1ccc(C)c(CC(=O)N2CCCC(c3cc(C(=O)NCc4cccnc4)no3)C2)c1 (configuration not stated)	TDP1 cell noCPT 15µM, DT40 TDP1 CPT inconclusive (no result: TDP1 block)
CCCCNC(=S)NC(=O)c1ccc(Cl)cc1Cl	TDP1 cell noCPT inconclusive
CSc1ccccc1NC(=O)N1CCC(CO)(CC2CCCCO2)CC1 (configuration not stated)	TDP1 cell noCPT inconclusive
CN(Cc1nc2ccccc2n1C)S(=O)(=O)c1ccc(Cl)cc1	TDP1 cell noCPT 25.9µM, DT40 TDP1 CPT inconclusive
Cc1ccc(-n2ncc3c(=O)n(-c4ccc(C)c(C)c4)c(C)nc32)cc1	TDP1 cell noCPT 18.4µM, DT40 TDP1 CPT inconclusive
COc1ccc(-n2c(O)c(/C=N/NS(=O)(=O)c3cccc([N+](=O)[O-])c3)c3ccccc3c2=O)cc1OC	TDP1 cell noCPT 18µM, DT40 TDP1 CPT 23µM
COc1ccc(N(C(=O)COc2c(C)cccc2C)S(=O)(=O)c2ccc(Cl)cc2)cc1	TDP1 cell noCPT inconclusive, DT40 TDP1 CPT 23µM (no result: Six1-Eya2 blk, IL-1B inflam inh, CtBP-E1A inh)
CC1(OC(=O)CCc2ccccc2)C(=O)C=C2C=C(c3ccc(C#N)cc3)N(c3ccccc3)C=C2C1=O (configuration not stated)	TDP1 cell noCPT 13µM, DT40 TDP1 CPT inconclusive
Cc1cc(C)c(NC(=O)CSc2nc3ccccc3c(=O)n2CCCN2CCOCC2)c(C)c1	IL-1B inflam inh inconclusive, TDP1 cell noCPT inconclusive, DT40 TDP1 CPT inconclusive
Cc1c(CCOC(=O)C23CC4CC(CC(C)(C4)C2)C3)sc[n+]1CC(=O)c1ccccc1	IL-1B inflam inh inconclusive, TDP1 cell noCPT 21µM, DT40 TDP1 CPT 23µM
O=C(NCCCN1CCOCC1)c1ccc2c(c1)N(Cc1cccc(Cl)c1)C(=O)c1ccccc1S2	TDP1 cell noCPT 23.1µM, DT40 TDP1 CPT inconclusive (no result: Six1-Eya2 blk, IL-1B inflam inh, CtBP-E1A inh)
O=C(Nc1ccc(Cl)cn1)c1cccc(S(=O)(=O)N2CCOCC2)c1	none
COC(=O)C1=C(C(=O)OC)[C@@H]2N(C)c3ccccc3[C@@]23C[C@@H](C(=O)OC)N(C(=O)COCc2ccccc2)C3=N1	TDP1 cell noCPT inconclusive, DT40 TDP1 CPT inconclusive (no result: CtBP-E1A inh)
COCCCNc1ccn2nc(-c3cccc(OCc4ccccc4)c3)cc2n1	TDP1 cell noCPT 7.3µM, DT40 TDP1 CPT inconclusive (no result: TDP1 block)
COC(=O)CSc1nc(C)cc(Oc2ccccc2)n1	none
CCC(C(=O)Nc1cc(F)ccc1F)n1nc(C)c2c(C)n(-c3ccc(C)cc3)nc2c1=O (configuration not stated)	TDP1 cell noCPT 16µM, DT40 TDP1 CPT 15µM
COc1ccc(C(C)(O)c2nc(-c3cccc(C#N)c3)cs2)cc1 (configuration not stated)	TDP1 cell noCPT 21µM, DT40 TDP1 CPT 13µM (no result: TDP1 block)
Cc1ccc(C2CC(C(F)(F)F)n3nc(C(=O)NCc4c(C)nn(C)c4C)c(Cl)c3N2)cc1 (configuration not stated)	TDP1 cell noCPT 5.2µM, DT40 TDP1 CPT 4.6µM
COc1ccc(OC)c(NC(=O)/C=C/c2ccccc2[N+](=O)[O-])c1	TDP1 cell noCPT inconclusive

Screening results deposited in PubChem by National Center for Advancing Translational Sciences (NCATS).
